Hedgehog inh: Sonic Hedgehog pathway inhibition; inhibition, % (concentration not given with the values); Shh-LIGHT2 Gli-luciferase reporter, 30 h; 22,000 compounds, 2.1% hits;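 active = mean inhibition across valid replicates above about 65%, limit read from the data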;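 also: pathway switched on by Shh-conditioned medium diluted 1 in 25 in low serum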
PD-1 reverse act: activators reversing PD-1 mediated T-cell inhibition; 29,000 tested, under 10 active; primary human CD4 T cells, PD-L1 beads, CellTiter-Glo 96 h; AID 2316; activation, % (no concentration beside the values); call rule not given here;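 also: 0% = median vehicle wells and 100% = positive control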
NOMO-1 viab: STK33 inhibitor candidate reducing NOMO-1 cell viability. NOMO-1 AML viability, CellTiter-Glo luminescence, 72 h. inhibition, % (concentration not given with the values). 37,000 compounds, 7.5% hits; in the data active = inhibition above about 80%
The depositor's hits bear a star; ? = inconclusive; · = no result shown. An excerpt weighted towards active compounds, which were near 7.7% of everything screened.

SMILES	Hedgehog inh	PD-1 reverse act	NOMO-1 viab
Oc1c(C(Nc2cccc(Cl)c2)c2cccnc2)ccc2cccnc12 (configuration not stated)	75*	-4	115*
CC1=Nc2ccc(C(F)(F)F)cc2C1(C)C	-10	1	-14
C[C@H]1CN([C@@H](C)CO)C(=O)c2cc(NS(=O)(=O)c3ccc(F)cc3)ccc2O[C@H]1CN(C)Cc1ccc(C(=O)Nc2ccccc2N)cc1	·	0	?
COc1cc(-c2nnc(SCC(=O)c3ccccc3)n2-c2ccccc2)cc(OC)c1OC	·	-1	42
COCc1nc2ccccc2n1CCOc1ccc(Cl)cc1	·	·	43
C[C@@H]1CCCCO[C@@H](CN(C)C)[C@@H](C)CN([C@H](C)CO)C(=O)c2cc(NC(=O)Nc3ccc(F)cc3)ccc2O1	-35	1	9
COc1ccc(S(=O)(=O)N(C)C[C@@H]2Oc3ccc(NC(=O)Nc4ccc5c(c4)OCO5)cc3CC(=O)N([C@@H](C)CO)C[C@@H]2C)cc1	-11	·	65
CCCCC[C@H](O)/C=C/[C@H]1C=CC(=O)[C@@H]1C/C=C\CCCC(=O)O	-14	2	41
Cc1cccc(OCCCC(=O)Nc2ccccc2[N+](=O)[O-])c1C	·	·	38
COc1ccc([N+](=O)[O-])cc1NC(=O)CN(c1cc(C(F)(F)F)ccc1Cl)S(C)(=O)=O	·	·	20
On1onc2c3cc(-c4ccccc4)nc3ccc21	99*	-3	115*
C[C@@H]1CCCCO[C@@H](CN(C)Cc2ccccc2)[C@@H](C)CN([C@H](C)CO)C(=O)c2cc(NS(=O)(=O)c3ccccc3)ccc2O1	22	-3	39
COc1cccc(/C=N/n2cnnc2)c1	-15	5	12
C[C@H](CO)N1C[C@H](C)[C@H](CN(C)Cc2ccc(-c3ccccc3)cc2)Oc2c(NC(=O)c3ccncc3)cccc2C1=O	36	·	54
Cc1cc2ccccc2n2c(SCC(=O)NCc3ccco3)nnc12	·	0	111*
CCOC(=O)c1cnc(S/C=C/C(=O)c2ccc(Cl)cc2)nc1N	-33	-3	117*
CCn1c(SCC(=O)Nc2ccc([N+](=O)[O-])cc2)nnc1-c1ccccc1F	·	·	13
CC1(C)CC(=O)C2=C(C1)N(c1ccccc1)C(=O)C2(NC(=O)c1cccnc1)C(F)(F)F (configuration not stated)	·	1	-1
C[C@@H]1CN([C@H](C)CO)C(=O)Cc2cc(NC(=O)C3CCCCC3)ccc2O[C@@H]1CN(C)Cc1ccc(Cl)c(Cl)c1	33	-6	114*
Cc1[nH]c2ccccc2c1C(=O)CSc1ncnc2sc(C)c(C)c12	·	3	9
O=C(CSc1n[nH]c(-c2ccccc2)n1)Nc1cccc(C(F)(F)F)c1	·	·	24
CSc1sc(C(=O)NN)cc1S(=O)(=O)C(C)C	-30	0	50
C[C@@H]1CCCCO[C@H](CN(C)Cc2ccc(Cl)c(Cl)c2)[C@@H](C)CN([C@H](C)CO)C(=O)c2cc(NC(=O)CCCCCC(=O)Nc3ccccc3N)ccc2O1	·	-1	126*
COc1ccc2c(c1)O[C@@H]1COc3cc(OC)c(OC)cc3[C@@H]1C2=O	32	·	52
C[C@@H]1CN([C@@H](C)CO)C(=O)c2cc(NC(=O)Nc3ccc(C(F)(F)F)cc3)ccc2O[C@@H]1CN(C)C(=O)Nc1ccc2c(c1)OCO2	40	-4	102*
SMILES	Hedgehog inh	PD-1 reverse act	NOMO-1 viab
Cc1ccccc1-c1nc(C#N)c(NCCN2CCOCC2)o1	·	-1	28
C[C@@H]1CN([C@H](C)CO)C(=O)Cc2cc(NC(=O)C3CC3)ccc2O[C@@H]1CN(C)Cc1ccc(C(=O)Nc2ccccc2N)cc1	·	-1	65
C[C@@H]1CN([C@H](C)CO)C(=O)c2cccc(NC(=O)Nc3ccc(C(F)(F)F)cc3)c2O[C@@H]1CN(C)Cc1ccc(C(F)(F)F)cc1	33	-3	111*
CCn1c(SCC(=O)Nc2ccccc2OC)nnc1-c1ccc(Br)cc1	·	·	14
C[C@@H]1CN([C@H](C)CO)C(=O)Cc2cc(NC(=O)Nc3ccc(C(F)(F)F)cc3)ccc2O[C@@H]1CN(C)Cc1ccc(C(=O)O)cc1	·	0	16
C[C@H]1CN([C@@H](C)CO)C(=O)Cc2cc(NC(=O)Nc3ccc4c(c3)OCO4)ccc2O[C@H]1CN(C)S(=O)(=O)c1ccccc1	-28	·	128*
Cc1c(C(=O)Nc2ccccc2C(=O)NCc2ccco2)cccc1[N+](=O)[O-]	·	0	18
C[C@@H]1CN([C@H](C)CO)C(=O)Cc2cc(NC(=O)Nc3cccc4ccccc34)ccc2O[C@@H]1CN(C)Cc1ccncc1	·	-1	32
COc1ccc(CN(C)C[C@@H]2OCCCC[C@@H](C)Oc3ccc(NS(=O)(=O)c4ccccc4)cc3C(=O)N([C@H](C)CO)C[C@@H]2C)cc1	·	·	26
C[C@H]1CN([C@@H](C)CO)C(=O)c2cccc(NC(=O)Nc3ccc(C(F)(F)F)cc3)c2O[C@H]1CN(C)Cc1ccc(C(F)(F)F)cc1	-37	-6	114*
CSc1ccccc1NC(=O)CN(C)S(=O)(=O)c1ccc(C)cc1	·	-1	30
Cc1noc(C)c1S(=O)(=O)Nc1ccc2c(c1)CC(=O)N([C@@H](C)CO)C[C@H](C)[C@H](CN(C)C(=O)Nc1ccc(C(F)(F)F)cc1)O2	66*	·	-1
CC(=O)N[C@@H](Cc1ccccc1)C(=O)NN	-13	2	-17
CCOC(=O)c1cc(C)nc(Sc2ccccc2NC(=O)c2cccc(C(F)(F)F)c2)c1C#N	1	-1	114*
C[C@H](CO)N1C[C@H](C)[C@@H](CN(C)Cc2ccc(Cl)c(Cl)c2)Oc2c(NC(=O)C3CCOCC3)cccc2C1=O	-2	0	34
O=C(/C=C/c1ccc(Cl)cc1)Nc1cccc(Cl)c1	?	-1	120*
OC(CN1CCN(c2cccc(Cl)c2)CC1)C(c1ccccc1)c1ccccc1 (configuration not stated)	95*	·	17
CCC1C(=O)O[C@]23C=C[C@@H]4C(C(=O)O)=CO[C@H](OC12)[C@@H]43 (some centres not stated)	-16	0	46
Clc1ccc(C2=NN=C(N3CCCC3)SC2)cc1	·	-5	99*
CC(C)Cc1cnc(CCC(N)=O)c(=O)[nH]1	-30	1	-15
CC(C(=O)Nc1cc(C(F)(F)F)ccc1Cl)n1cc([N+](=O)[O-])cn1 (configuration not stated)	·	-1	19
O=C(NCCO)c1cc2ccccc2oc1=O	·	0	18
C=C1C(=O)OC2/C=C(\CO)C(OC(C)=O)C/C=C(/C)CC(OC(=O)/C(C)=C\CO)C12 (configuration not stated)	48	-6	121*
C[C@@H]1CN([C@H](C)CO)C(=O)c2cccc(NC(=O)c3ccc(-c4nccs4)cc3)c2O[C@H]1CN(C)S(=O)(=O)c1ccc(Cl)cc1	76*	·	7
CCOc1ccc(C(Nc2cccc(C)n2)c2ccc3ccc(C)nc3c2O)cc1 (configuration not stated)	·	-13	106*
O=C(CSc1nc(Nc2ccccc2)nc(N2CCOCC2)n1)N1CCc2ccccc21	·	·	20
CC(=O)c1cccc(NC(=S)NCCn2cc(Cl)cn2)c1	·	·	15
Cc1ccc(S(=O)(=O)N2C(=O)CCC2C(=O)Nc2cc(C(F)(F)F)ccc2Cl)cc1 (configuration not stated)	·	0	13
